Screening data (PubChem)
The list is not random: actives were taken first. Their share in the collection is about 0.52%.
PINK1 expr mod: A Quantitative High throughput Screen to Identify Chemical Modulators of PINK1 Expression | PINK1 immunofluorescence, high-content cytometry, 24 h | Potency, µM (series often up to 76.6 µM), most hits filed as activators | hit rate 0.2% among 410,000 | AID 624263, 2012; active = well fitted activation curve with a large enough effect; inconclusive = small, poorly fitted or top-dose-only effect; cell line not stated here; note: nearly all actives have a fitted effect of over 65% in size
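Cells are seeded, rested 12 hours, then given compound at five concentrations or DMSO for 24 hours. After fixation, blocking and antibody staining, PINK1 amount and mitochondrial localization are scored; CCCP serves as control.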
Vif-APOBEC3G blk: qHTS for Inhibitors of Vif-A3G Interactions: qHTS. hit rate 0.076% among 410,000. DNA dC->dU-editing enzyme APOBEC-3G (Homo sapiens), Q9HC16. HeLa A3G-eYFP + Vif (tagged APOBEC3G with the HIV-1 protein that degrades it), YFP fluorescence, overnight. Potency, µM (titrated, usually from 46.1 µM), actives largely listed as inhibitors; note: nearly all actives have a fitted effect of over 60% in size
Target sequence (Q9HC16 whole entry, looked up): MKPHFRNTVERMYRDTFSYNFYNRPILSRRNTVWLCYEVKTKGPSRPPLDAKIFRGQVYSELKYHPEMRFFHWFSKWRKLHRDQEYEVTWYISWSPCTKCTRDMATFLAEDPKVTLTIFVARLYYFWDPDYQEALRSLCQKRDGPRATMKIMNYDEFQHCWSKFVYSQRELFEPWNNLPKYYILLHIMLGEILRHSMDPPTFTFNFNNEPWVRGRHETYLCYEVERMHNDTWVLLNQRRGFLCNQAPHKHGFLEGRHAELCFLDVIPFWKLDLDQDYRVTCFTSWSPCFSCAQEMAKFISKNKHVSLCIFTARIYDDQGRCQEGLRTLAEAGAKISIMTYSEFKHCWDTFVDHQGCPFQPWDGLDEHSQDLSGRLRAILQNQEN
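HeLa cells stably expressing Vif and C-terminally eYFP-tagged A3G, seeded overnight at 37 deg C, then exposed to compound by pintool overnight at 37 deg C. Rise in yellow fluorescence (Ex 488/Em 500-530, Acumen) marks blocked Vif-driven A3G degradation.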
TRPML1 blocker: qHTS for Inhibitors of the Human Mucolipin Transient Receptor Potential 1 (TRPML1); TRPML1-inducible cells, Ca2+ dye fluorescence, FDSS; hits give low values; inhibition of EC80 agonist-evoked calcium signal; Mucolipin-1 (Homo sapiens), Q9GZU1; activity change, negative = inhibition, % (concentration not given with the values); hit rate 0.02% among 390,000; in the data active = activity change below about -50%; inconclusive = between about -30% and that limit;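 note: stimulus is agonist 54-4 at its EC80 concentration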
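Calcium fluorescence in TRPML1-DL cells induced overnight with Tet: a 110 s read after compound pin addition, then a 110 s antagonist read after challenge with 54-4 at 4 uM final (EC80).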
TRPML1 ag: qHTS for Agonists of the Human Mucolipin Transient Receptor Potential 1 (TRPML1); AID 624414, 2012; TRPML1-expressing cells, Ca2+ dye fluorescence, FDSS; activation, % (no concentration beside the values); hit rate 0.12% among 410,000; in the data active = activation above about 50%; inconclusive = mostly about 30% to 49%
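Agonist activity was taken from a 110 s kinetic Ca2+ dye read on the FDSS after pinning compounds onto TRPML1-DL cells. The cells were seeded at 1,500/well with Tet inducer, incubated about 16 h, then dye-loaded at room temperature.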
Vif-A3F inh: qHTS for Inhibitors of Vif-A3F Interactions: qHTS; HeLa A3F-eYFP + Vif (tagged APOBEC3F with the HIV-1 protein that degrades it), YFP fluorescence increase; Potency, µM (highest dose often 46.1 µM); hit rate 0.2% among 390,000; note: nearly all actives have a fitted effect of over 65% in size
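Fluorescence increase (Ex 488/Em 500-530) after overnight compound treatment at 37 deg C flags inhibition of Vif-driven A3F-eYFP loss in stable HeLa A3F-eYFP/Vif cells seeded overnight beforehand.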
Of the large screens only hits and unclear results are named; the others gave an inactive call. Unless noted, calls come from the whole dose curve; as a rule, active = well fitted curve in the direction sought with a large enough effect; inconclusive = small, poorly fitted or top-dose-only effect, or another doubt; inactive = no such curve, though single readings can be large; an effect the other way counts as inactive or inconclusive.

O=c1[nH]ncc2c3ccccc3n(Cc3cccc(Cl)c3)c12	Vif-APOBEC3G blk inconclusive, Vif-A3F inh 25.1µM
COc1ccc(C=C2NC(=S)NC2=O)cc1	none
O=[N+]([O-])c1cc(O)c2ncccc2c1	Vif-APOBEC3G blk 11.2µM
CCOC(=O)c1c(NC(=O)COC(=O)C2CC2C)sc(C)c1C (centres undefined)	Vif-A3F inh inconclusive
COc1cc(/C=N/NC(=O)c2cc(C)oc2C)cc(OC)c1OC	none
O=C1c2ccccc2S(=O)(=O)c2cc(C(=O)N(c3ccccn3)c3ccccn3)ccc21	TRPML1 ag 63.7
CCC(=O)NC(=S)Nc1cccc(Cl)c1N1CCCC1	Vif-A3F inh 10µM
O=C(Nc1ccc(F)cc1)Nc1ccc2snnc2c1	PINK1 expr mod 31.6µM
Clc1ccc2nc(-c3cccc(SC4CCCCC4)c3)c(NCc3ccccc3)n2c1	none
CCOc1c2c(c(-c3ccc4c(c3)OCO4)c3cc(OC)c(OC)cc13)C(=O)OC2	PINK1 expr mod 14µM (no result: TRPML1 blocker, Vif-A3F inh)
N#CC1=C(S)N(c2ccc(F)cc2)C2(CCCCC2)NC1=O	Vif-A3F inh 11.2µM
O=C(CCNS(=O)(=O)c1ccc2c(c1)CCCC(=O)N2)Nc1cccc(Cl)c1	none
CCN(CC)S(=O)(=O)c1ccc(C)c(NC(=S)Nc2cccc(S(=O)(=O)N3CCCCCC3)c2)c1	PINK1 expr mod 25µM
O=C(CSc1ccncc1)Nc1ccc2ccccc2c1	none
Cc1ccc(N2C(N)=C(C#N)C(c3ccsc3)C3=C2CC(C)(C)CC3=O)cc1 (centres undefined)	TRPML1 ag 57
CCOc1ccccc1CNC(=O)CN1C(=O)CCCc2ccccc21	none
O=C(Nc1cc(S(=O)(=O)N2CCOCC2)ccc1O)c1ccc(NS(=O)(=O)c2ccc(Cl)s2)cc1	none
O=C(NNC(=S)NC1CCCCC1)c1sc2ccccc2c1Cl	PINK1 expr mod inconclusive
CCc1cc(=S)n2c([nH]c3ccccc32)c1C#N	PINK1 expr mod 16µM
CC1CC(C)C(=O)C(C(CC2CC(=O)NC(=O)C2)OC(=O)CC(=O)c2ccccc2)C1 (centres undefined)	none
O=c1[nH]c(CSc2nc(-c3ccc(F)cc3)cs2)nc2ccccc12	PINK1 expr mod inconclusive
CC(C)(C)Cc1c(-c2ccc(F)cc2)nc2ccc(Br)cn12	PINK1 expr mod 35.5µM, Vif-A3F inh inconclusive
COC(=O)C1=C(COc2ccc(F)cc2)NC(=O)NC1c1ccc(C)cc1C (centres undefined)	PINK1 expr mod 11µM
CC(=O)N/N=C/c1cc(C)n(-c2ccc(Br)cc2)c1C	none
O=C(NS(=O)(=O)Oc1cccc(Cl)c1Cl)OC[C@@H]1CCCN2CCCCC12 (some centres undefined)	none
CCCN(CCC)c1nc(-c2ccccn2)nc2ccccc12	PINK1 expr mod inconclusive
COc1cccc(C(=O)OCCN2C(=O)c3ccccc3C2=O)c1OC	none
CCCCNC(=O)c1sc(=S)n2c1[nH]c(=O)c1ccccc12	PINK1 expr mod inconclusive
CC(=O)C1=C(C)NC(SCC(=O)c2ccc(Cl)cc2)=C(C#N)C1c1ccco1 (centres undefined)	Vif-APOBEC3G blk inconclusive, Vif-A3F inh 25µM
Cc1c(Cl)cccc1-c1ccc(CNCc2ccccn2)o1	none
O=C1N/C(=C/c2ccc(N3CCCC3)cc2)C(=O)N1c1ccccc1	PINK1 expr mod inconclusive, Vif-A3F inh inconclusive
COC(=O)c1ccc(Cl)cc1N(Cc1c(F)cccc1Cl)S(C)(=O)=O	TRPML1 ag 108
CCN(CC)c1ccc(/C=C/c2ccncc2)cc1	Vif-APOBEC3G blk inconclusive (no result: PINK1 expr mod, TRPML1 blocker, Vif-A3F inh)
CCc1ccc(C(=O)NC(=S)Nc2ccc(N3CCOCC3)cc2)cc1	Vif-A3F inh 10µM
Cc1occc1C(=O)N/N=C/C1=C(N2CCOCC2)C(=C\c2ccc(Cl)cc2Cl)/CC1	PINK1 expr mod 31.6µM
O=C(NC(NNc1ccc([N+](=O)[O-])cc1)(C(F)(F)F)C(F)(F)F)c1ccc(F)cc1	PINK1 expr mod 45µM
Cc1nn(C)c2ncc(C(=O)c3ccccc3O)cc12	none
Cc1ccccc1-c1cnc2c(c1)C(=O)N([C@@H](C)CO)C[C@@H](C)[C@H](CN(C)Cc1ccccc1F)O2	none
Cc1ccc([N+](=O)[O-])cc1N=Nc1c(-c2ccc([N+](=O)[O-])cc2)[nH]n(C(N)=S)c1=O	PINK1 expr mod 2.8µM
CC12CCC=CC1=C(C=O)C1C2CCC2(C)C(O)CCC12 (centres undefined)	none
O=C(NC1CCCCC1)c1sc(=S)n2c1[nH]c(=O)c1ccccc12	PINK1 expr mod 25µM
O=C1c2ccccc2NC(c2cn[nH]c2-c2ccc(Cl)cc2)N1O (centres undefined)	none
COc1ccc(-c2cc(CCCC(=O)NCCc3ccc(OC)cc3OC)no2)cc1	PINK1 expr mod 11µM
Cc1ccc(NC(=S)NNc2ncc(C(F)(F)F)cc2Cl)cc1	PINK1 expr mod 31.6µM
Cn1c(-n2cccc2)c(-c2c(-c3ccccc3)[nH]c3c2c(=O)[nH]c(=O)n3C)c(=O)[nH]c1=O	none
CCC(C(=O)N1CCN(c2cc(Cl)ccc2C)CC1)n1nc(C)c2sc3ccccc3c2c1=O (centres undefined)	none
CCCCCCCCCc1nc2sc3c(c2c(=O)n1NC(=O)c1ccc([N+](=O)[O-])cc1)CC(C)(C)OC3	PINK1 expr mod 13µM, Vif-A3F inh inconclusive
O=C(CNC(=O)c1sc2ccccc2c1Cl)NCc1ccc(F)cc1	none
O=C(Nc1ccc(N2CCCCC2)cc1)c1ccc2ccccc2n1	TRPML1 blocker inconclusive, TRPML1 ag 87.2
CSc1nsc2nc(=O)c(/C=C3\C(C)=Nc4ccc(C)cc43)c(N)n12	Vif-APOBEC3G blk inconclusive, Vif-A3F inh inconclusive
C[n+]1c(-c2ccccc2)cc2c(=Cc3ccccc3)c3ccccc3n21	PINK1 expr mod inconclusive
O=S(=O)(NCC1(N2CCOCC2)CCCCC1)c1ccccc1Cl	none
COc1cc(/C=C(\C#N)c2nc3ccccc3s2)ccc1OCC(=O)Nc1ccccc1	Vif-APOBEC3G blk 10µM, Vif-A3F inh inconclusive
COc1ccc(C(=O)/C(C#N)=N/Nc2cccc([N+](=O)[O-])c2)cc1	PINK1 expr mod 14.1µM
COc1ccc2noc3c2c1C(=O)c1ccccc1-3	TRPML1 ag 79.3, Vif-A3F inh inconclusive
CCN1/C(=C/C=C2/SC(=Nc3cccc4ncccc34)N(C)C2=O)Sc2ccccc21	Vif-A3F inh 3.55µM
COc1cc(/C=C2\SC(=S)N(NC(=O)c3ccncc3)C2=O)ccc1O	none (no result: TRPML1 blocker, TRPML1 ag)
